The record followed here is PubChem BioAssay AID651956 (Broad Institute, 2012).

Entries with a potency or affinity are not part of this list. Inconclusive results are not listed. The source made the active and inactive calls.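 Rule for the calls: active = in every test run, a fitted half-maximal concentration for signal decrease at or below twice the highest tested concentration; inconclusive = runs disagree, flat 30 to 70% decrease, or poor fit; inactive = the rest.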

This test in a line: activation of miR-122 Renilla sensor silencing – cell-based, Huh7 psiCHECK-miR122, Renilla luciferase, cherry-picked, dose response (AID 651956).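 Note: Renilla luciferase from a miR-122 sensor reporter so lower signal means miR-122 activation.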

Consider `O=C(C1CC1)N1C[C@H]2[C@@H](c3ccccc31)[C@H](CO)N2C(=O)c1ccccc1F`, for which the compound was classed as inactive.
In the case of `Cc1ccc(S(=O)(=O)NCCCNS(C)(=O)=O)cc1` it was “inactive”; in that of `O=C(COc1cccc2ccccc12)Nc1nc2ccccc2[nH]1`, “inactive”.
In the case of `CN1C(=O)c2cc(NC(=O)C3CC3)ccc2OC[C@@H]2O[C@H](CC(=O)NCCN3CCCC3)CC[C@H]21` it was “inactive”; in that of `CN1C(=O)c2cc(NC(=O)c3ccc4c(c3)OCO4)ccc2OC[C@@H]2O[C@@H](CC(=O)O)CC[C@@H]21`, “inactive”; in that of `C/C=C/c1ccc([C@@H]2[C@@H](CO)N[C@@H]2CN(CC)C(=O)CN2CCOCC2)cc1`, “inactive”.
Turning to `COC(=O)C[C@H]1CC[C@H]2[C@H](COc3ccc(NC(=O)c4cscn4)cc3C(=O)N2C)O1`, the outcome was inactive.
The same measure for `COc1cc(-c2nnc(-c3ccco3)o2)ccc1OCc1ccccc1`: “inactive”; for `O=C(NCCCN1CCCC1)c1ccc(CSCc2cccc(Cl)c2)o1`: “inactive”.
The same measure for `CCC(=O)N1[C@H](CN(C)C(C)=O)[C@H](c2ccc(-c3cccnc3)cc2)[C@@H]1CO`: “inactive”; for `CNC(=O)C[C@@H]1CC[C@@H]2[C@@H](COc3ccc(NC(=O)Cc4cccs4)cc3C(=O)N2C)O1`: “inactive”; for `CN(C[C@H]1N[C@@H](CO)[C@H]1c1ccc(-c2ccccc2)cc1)C(=O)C1CCC1`: “inactive”.
With `COc1cccc(NC(=O)C[C@@H]2CC[C@@H]3[C@@H](COc4ccc(NS(=O)(=O)c5cccc(F)c5)cc4C(=O)N3C)O2)c1`, the compound was classed as inactive.
For `FC(F)(F)c1cnc(N2CCCN(C(=S)Nc3ccccc3)CC2)c(Cl)c1`, the outcome was inactive.
Take `CCC(=O)NC[C@H]1[C@H](c2ccc(C3=CCCC3)cc2)[C@H](CO)N1C(C)=O`: the outcome was inactive.
In the case of `CNC(=O)C[C@@H]1CC[C@@H]2[C@H](COc3ccc(NC(=O)c4cccc(OC)c4)cc3C(=O)N2C)O1` it was “inactive”; in that of `Cc1c(CC(=O)NCCCC(=O)O)c(=O)oc2cc3occ(-c4ccccc4)c3cc12`, “inactive”.
As for `COc1nnc(-c2ccc(N3CCOCC3)c(NC(=O)c3ccccc3)c2)c2ccccc12`, the call was inactive.
On to `COC(=O)c1cc(NS(=O)(=O)c2ccc3c(c2)CCC(=O)N3)cc(C(=O)OC)c1`, for which the compound was classed as inactive.
With `COc1ccccc1C#Cc1ccc2c(c1)O[C@H](CN(C)Cc1cccnc1)[C@H](C)CN([C@@H](C)CO)S2(=O)=O`, the compound was called inactive.
The same measure for `CNC(=O)C[C@H]1CC[C@@H]2[C@@H](COc3ccc(NC(=O)C(C)C)cc3C(=O)N2C)O1`: “inactive”.
For `COc1ccc(CN2CCN(Cc3cccn3-c3ncccn3)CC2CCO)c(C)c1C` (configuration not stated), the result was inactive.
In the case of `CCCCNC(=O)Nc1nnc(-c2ccc(OCC)cc2)o1` it was “inactive”.
In the case of `CNC(=O)C[C@@H]1CC[C@H]2[C@@H](COc3ccc(NC(=O)c4ccc(C(F)(F)F)cc4)cc3C(=O)N2C)O1` it was “inactive”; in that of `O=C(c1cccnc1)N1C[C@H]2[C@@H](c3ccccc31)[C@H](CO)N2C(=O)Nc1ccccc1`, “inactive”.
The same measure for `CN1C(=O)c2cc(NC(=O)Nc3ccccc3F)ccc2OC[C@@H]2O[C@@H](CC(=O)NCc3ccc(-c4ccccc4)cc3)CC[C@@H]21`: “inactive”; for `CC(=O)N1[C@H](CNC(=O)C2CC2)[C@H](c2ccc(-c3cccc(F)c3)cc2)[C@@H]1CO`: “inactive”.
With `COc1cccc(CNC(=O)C[C@@H]2CC[C@@H]3[C@@H](COc4ccc(NC(C)=O)cc4C(=O)N3C)O2)c1`, the outcome was inactive.
Regarding `COc1ccc(NC(=O)N(C)C[C@@H]2Oc3cc(C#CCC(C)C)ccc3S(=O)(=O)N([C@@H](C)CO)C[C@@H]2C)cc1`, the compound was classed as inactive.
The same measure for `C/C=C/c1ccc([C@H]2[C@H](CO)N[C@H]2CN(C)S(=O)(=O)c2ccccc2)cc1`: “inactive”.
Turning to `CC(C)C(=O)Nc1ccc2c(c1)C(=O)N(C)[C@@H]1CC[C@@H](CC(=O)N[C@H](C)c3ccccc3)O[C@@H]1CO2`, the compound was called inactive.
The same measure for `CNC[C@H]1Oc2cc(C#CC3CCCCC3)ccc2S(=O)(=O)N([C@H](C)CO)C[C@@H]1C`: “inactive”; for `CCS(=O)(=O)Nc1ccc2c(c1)C(=O)N(C)[C@H]1CC[C@H](CC(=O)NCCCN3CCOCC3)O[C@H]1CO2`: “inactive”.
For the compound `COCCNC(=O)C[C@H]1CC[C@@H]2[C@H](COc3ccc(NC(=O)C4CCOCC4)cc3C(=O)N2C)O1`, the call was inactive.
In the case of `Cc1cccc(NC(=O)Nc2ccc3c(c2)C(=O)N(C)[C@H]2CC[C@H](CC(=O)O)O[C@H]2CO3)c1` it was “inactive”.
Consider `CNC(=O)C[C@@H]1CC[C@@H]2[C@@H](COc3ccc(NC(=O)c4ccccc4OC)cc3C(=O)N2C)O1`, for which the outcome was inactive.
For `CCc1nc2sc(C)c(C)c2c(=O)n1CCO`, the compound was called inactive.
